For assay [1], the target named is Lysosomal acid glucosylceramidase (Homo sapiens) (UniProt P04062). Nature of the assay: Glucocerebrosidase-p2 (AID 348; in the data active means potency below about 10 µM; further: potency means the concentration at half of the fitted maximal effect). The settings on record: purified GBA, blue fluorogenic substrate, 40 min. The method, boiled down:
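Normal human glucocerebrosidase (0.2 nM) with blue fluorogenic substrate (80 uM final) in citrate/phosphate pH 5.9 with 10mM sodium taurocholate, 0.01% tween-20; 40 min RT, NaOH/glycine stop; fluorescence Ex 365/Em 440; AC50 from a titration from 0.6 nM upwards.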

The target of assay [2] is Luciferin 4-monooxygenase (Photinus pyralis) (UniProt P08659). Nature of the assay: Biochemical firefly luciferase enzyme assay for NPC (AID 624030).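 Further: purified P. pyralis luciferase at 10 nM with luciferin and ATP substrate; nearly all actives have a fitted effect of over 70% in size.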 The conditions noted are these: purified P. pyralis luciferase, luminescence, 5 min; series mostly up to 58.6 µM. In a few lines:
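Counter-screen for direct inhibition of the luciferase enzyme by approved-drug library compounds, run at 10 nM enzyme in 50 mM Tris acetate (final). Luminescence was read within 5 min of enzyme-buffer addition and normalized to PTC124 versus DMSO (0%).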

A short description of assay [3]: S16 Schwann cell viability assay (CellTiter-Glo assay) (AID 624031).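 Further: native untransfected S16 rat Schwann cells; cellular ATP luminescence as a viability measure; nearly all actives have a fitted effect of over 70% in size.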 The conditions noted are these: S16 rat Schwann cells viability, 24 h; series mostly up to 57.5 µM. In a few lines:
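Cells were seeded at 500-750 per well in phenol red-free DMEM with 10% FBS and left overnight. Compounds or DMSO were pinned in, incubation ran 24 h at 37 °C/5% CO2, then CellTiter-Glo reagent was added and luminescence measured.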
In general terms: Cellular ATP, detected with luciferase, serves as a proxy for viable cell number.

Assay [4] is described as follows: S16 Schwann cell PMP22 intronic element firefly luciferase assay (AID 624032). Further: nearly all actives have a fitted effect of over 30% in size. The conditions noted are these: S16 rat Schwann cells, PMP22 element FLuc, 24 h; series mostly up to 57.5 µM. In a few lines: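 Rat S16 Schwann cells stably carrying a PMP22 intronic element-driven Fluc reporter were seeded overnight, then exposed to compounds for 24 h at 37 °C. Luminescence was normalized to PTC124 (positive control) and DMSO (0% activity).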

A short description of assay [5]: S16 Schwann cell PMP22 intronic element beta-lactamase assay (AID 624044; calls by dose curve; further: nearly all actives have a fitted effect of over 15% in size). The conditions noted are these: S16 rat Schwann cells, PMP22 element beta-lactamase FRET, 24 h; series mostly up to 38.3 µM. In a few lines: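 Beta-lactamase reporter under a PMP22 intronic regulatory element in stable S16 rat Schwann cells; 24 h compound exposure. 460 nm blue signal normalized between DMSO (0%) and potassium clavulanate, with 535 nm FRET tracking viability; curves classed by r2 and response.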

For a further assay, the system named is JCK. Put plainly: qHTS profiling for inhibitors of Plasmodium falciparum proliferation (AID 504749). Further: nearly all actives have a fitted effect of over 60% in size. The settings on record: P. falciparum in erythrocytes, SYBR Green DNA, 72 h; series mostly up to 28.7 µM. In a few lines: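 Fluorescence of SYBR Green-bound parasite DNA, read at 485/535 nm, served as the growth measure. Infected erythrocytes were cultured with compound 72 h; artemisinin (0.29 uM) and DMSO wells defined the normalization range.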

The nature of assay [6]: qHTS Assay for Identification of Small Molecule Antagonists for Thrombopoietin (TPO) Signaling Pathway (AID 918). Further: potency means the concentration at half of the fitted maximal effect; nearly all actives have a fitted effect of over 60% in size. The settings on record: TPO-dependent cell signaling reporter, antagonist mode. The method, boiled down:
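Luminescence read-out: GPIIb-promoter luciferase in Ba/F3 cells carrying human TPO receptor. Compounds added with 26 pM TPO (EC50), 24 hrs, 37 C, 5% CO2; cells deprived of IL-3 overnight beforehand. Inhibition of signal scored.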
For orientation: Quantitative high-throughput screening tests each substance at several concentrations.

Assay [7] in a line: NCATS anti-infectives library activity on HEK293 viability as a counter-qHTS vs the C. elegans viability qHTS (AID 1745854). The settings on record: HEK293 viability counter-screen; series mostly up to 41.8 µM. In a few lines:
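CellTiter-Glo luminescence, read on a CCD imager, scored viability of HEK293 cells after 24 hr compound exposure at 37C. Library tested in several concentrations, 1:5 steps, up to 41.7 uM; digitonin served as control.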

Inconclusive results are not listed. Active and inactive are the calls of the source. Unless noted, the call rests on the fitted dose curve; in most records, active means well fitted curve in the direction sought with a large enough effect; inconclusive means small, poorly fitted or top-dose-only effect, or another doubt; inactive means no such curve, though single readings can be large; an effect the other way counts as inactive or inconclusive.

Luciferin 4-monooxygenase (Photinus pyralis), sequence (P08659 whole entry, looked up): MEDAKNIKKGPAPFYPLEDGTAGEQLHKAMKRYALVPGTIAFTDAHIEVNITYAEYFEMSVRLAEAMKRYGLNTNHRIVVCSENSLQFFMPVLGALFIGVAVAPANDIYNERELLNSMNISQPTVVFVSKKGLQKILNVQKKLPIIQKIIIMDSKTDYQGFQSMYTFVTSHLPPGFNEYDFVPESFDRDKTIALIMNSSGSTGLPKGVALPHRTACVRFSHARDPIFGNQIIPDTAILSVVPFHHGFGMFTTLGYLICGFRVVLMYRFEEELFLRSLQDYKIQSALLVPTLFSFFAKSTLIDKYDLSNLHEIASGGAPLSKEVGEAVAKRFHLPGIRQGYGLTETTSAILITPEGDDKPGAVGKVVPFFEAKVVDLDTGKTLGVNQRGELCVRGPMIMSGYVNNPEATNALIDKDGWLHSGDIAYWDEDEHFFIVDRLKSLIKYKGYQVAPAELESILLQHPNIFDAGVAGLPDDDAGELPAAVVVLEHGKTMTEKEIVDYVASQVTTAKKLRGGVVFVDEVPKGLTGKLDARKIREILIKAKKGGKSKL
Lysosomal acid glucosylceramidase (Homo sapiens), sequence (P04062 whole entry, looked up): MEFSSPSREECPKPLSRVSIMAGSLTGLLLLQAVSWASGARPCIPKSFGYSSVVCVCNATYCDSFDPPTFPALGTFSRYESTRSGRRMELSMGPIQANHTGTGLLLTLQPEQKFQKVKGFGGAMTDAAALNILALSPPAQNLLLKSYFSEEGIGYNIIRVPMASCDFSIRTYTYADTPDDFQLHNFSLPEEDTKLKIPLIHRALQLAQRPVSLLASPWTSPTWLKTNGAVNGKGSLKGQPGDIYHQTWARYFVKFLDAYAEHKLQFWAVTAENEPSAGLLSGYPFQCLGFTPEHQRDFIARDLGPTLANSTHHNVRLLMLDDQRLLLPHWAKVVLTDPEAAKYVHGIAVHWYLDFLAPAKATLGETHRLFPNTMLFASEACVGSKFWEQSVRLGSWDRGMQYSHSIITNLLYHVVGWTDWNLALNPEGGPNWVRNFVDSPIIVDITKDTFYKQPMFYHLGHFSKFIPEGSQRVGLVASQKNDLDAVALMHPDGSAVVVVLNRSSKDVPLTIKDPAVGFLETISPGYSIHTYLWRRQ

Consider `COC(=O)[C@@H]1[C@@H]2C[C@H]3c4[nH]c5ccccc5c4CCN3C[C@@H]2CC[C@@H]1O`, for which the Potency in assay [1] was > 11.4 µM (inactive). The Potency entry (in assay [2]; in assay [4]; in assay [5]; with JCK) was “inactive” each time. The compound was called inactive in assay [3].
In the case of `CC(C)(C)c1ccc(S(=O)(=O)/C=C\C#N)cc1`, the Potency in assay [6] was 0.794 µM (active).
Take `C[C@@H](C(=O)O)c1ccc(-c2ccccc2)c(F)c1`: the Potency entry (in assay [2]; in assay [4]; with JCK) was “inactive” in each case. In assay [3], the call was inactive.
Consider `COc1cc(CNC(=O)CCCC/C=C\C(C)C)ccc1O`, for which, in assay [7], the compound was called inactive.

The record behind these values is PubChem BioAssay (NCATS).
